Our source for the activity change, negative = inhibition and activity, negative = inhibition values is PubChem BioAssay (NCATS).

Records with an inconclusive call do not appear. Activity calls are given as the source filed them. The call rests on the fitted dose curve; in most records, active means well fitted curve in either direction with a large enough effect (not every such curve was filed as active); inconclusive means small, poorly fitted or top-dose-only effect, or another doubt; inactive means flat fitted curve, though single readings scatter.
On the % scale 0 is the no-effect control and ±100 the full control effect.

The first experiment is described as follows: NFAT Signaling Pathway (AID 444).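 Further: carbachol stimulus at about its EC50 of 1 µM final.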 The following applies: Jurkat NFAT-bla M1, carbachol, beta-lactamase ratio, 5 h; at 7.69 µM (top of the series) unless noted. The method, boiled down:
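Jurkat cells with NFAT-driven β-lactamase reporter and co-expressed M1 receptor, stimulated with carbachol (final 1 uM, ~EC50), compound titration, 5 h at 37 °C. CCF4 loaded 1 h at RT; 460/530 nm ratio gave %activity and AC50.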
As to `C[C@H](Br)C(=O)c1ccc2cc(Br)c3ccccc3c2c1`, the activity change, negative = inhibition is 26.1% (inactive). With `COc1ccc(C(=O)N2CCC3(CCCN(C(=O)Nc4cccc(F)c4)C3)CC2)cc1`, the activity change, negative = inhibition is 5.86% (inactive). The same measure, in the same setting: under `Cc1cc(C)c2c(SCc3ccc(Cl)cc3Cl)nc(N)nc2n1` stands -14.4% (inactive).

In the case of `CC(=O)Nc1nc(NC(C)=O)c2[nH]c(CO)nc2n1`, the activity change, negative = inhibition is 1.8% (inactive). Still for that read-out and setting: with `Clc1ccc(CN2CCCN(Cc3ccc(Cl)cc3)C2c2cc3ccccc3c3ccccc23)cc1` the figure was -10.5% (inactive); with `COc1cc(-c2[o+]c3cc(O)cc(O)c3cc2O)cc(O)c1O`, 20.3% (inactive); with `O=C(O)[C@@H](O)[C@@H](O)[C@H](O)[C@H](O)CO`, 5.42% (inactive). Still for that read-out and setting: under `Nc1nc2c(ncn2[C@@H]2C=C[C@@H](CO)C2)c(=O)[nH]1` stands 10.3% (inactive). Regarding `Cn1c(=S)c2[nH]c(SCCN3CCCC3)nc2n(C)c1=O`, the activity change, negative = inhibition is 11.4% (inactive). Same read-out and setting: under `C/C(CC/C(C)=N/O)=N/O` stands 2.59% (inactive). `Oc1ccc(Cn2c(-c3ccc(O)cc3)nc3ccccc32)cc1`: the activity change, negative = inhibition was 20.6% (inactive). On the same count and under the same terms, with `NCCNCC1CCNCC1` the figure was 8.35% (inactive); with `CO[C@@H]1/C=C\O[C@]2(C)Oc3c(C)c(O)c4c(O)c(cc(O)c4c3C2=O)NC(=O)/C(C)=C\C=C/[C@H](C)[C@@H](O)[C@H](C)[C@H](O)[C@H](C)[C@H](OC(C)=O)[C@@H]1C`, -26.6% (inactive); with `O=S(=O)(O)c1cc(N=Nc2cccc3ccccc23)c(O)c2ncccc12`, 8.38% (inactive). Still for that read-out and setting: with `N#[N+]c1ccc(Nc2ccccc2)cc1` the figure was -28.8% (inactive); with `COC(=O)N1CCC2(CCCN(Cc3cc(C(F)(F)F)cc(C(F)(F)F)c3)C2)CC1`, 0.959% (inactive). The same measure, in the same setting: under `CC(C)(N)CO[C@H]1C[C@H]2CC[C@@]1(C)C2(C)C` stands 3.38% (inactive). With `CC(=O)N[C@@H]1CONC1=O`, the activity change, negative = inhibition is 5.02% (inactive).

As to `CC1=NN(c2ccc(S(=O)(=O)O)cc2)C(=O)/C1=C\c1ccc(Cl)cc1`, the activity change, negative = inhibition is 7.84% (inactive).

For `O=C1C(=O)c2ccccc2C(O)=C1C(CCc1ccccc1)C1=C(O)c2ccccc2C(=O)C1=O`, the activity change, negative = inhibition was 6.66% (inactive). On the same count and under the same terms, under `C[N+](C)(N)Cc1csc(-c2ccc(Cl)cc2)n1` stands -11.8% (inactive); under `CC1=NCC[N@@+]1(CCc1ccccc1)Cc1ccccc1`, -20.4% (inactive); under `CN(CC(=O)O)Cc1c(O)c(Cl)cc(Cl)c1Cl`, 11.2% (inactive). Same read-out and setting: under `O=C(O)CS(=O)c1ccc2c3c(cccc13)C(=O)c1ccccc1-2` (stereo not given) stands -13.9% (inactive); under `O[C@@H](COc1ccc(Cl)cc1Cl)CN1CCCC1`, 2.25% (inactive). The same measure, in the same setting: with `O=S(=O)(c1ccccc1)N1CCC[C@@]2(CCN(Cc3ccccc3)C2)C1` the figure was -28.9% (inactive). As for `c1ccc([C@H](c2cccc3c2ccc2ccccc23)[C@H](c2ccccc2)c2cccc3c2ccc2ccccc23)cc1`, the activity change, negative = inhibition is -0.573% (inactive). With `O=C(O)CCc1c2ccc(=O)c(O)c-2oc2c(O)c(O)ccc12`, the activity change, negative = inhibition was 17.3% (inactive).

Regarding `O=C(O)C1(Nc2ccc(Cl)cc2)CCCC1`, the activity change, negative = inhibition was 7.56% (inactive). Same read-out and setting: under `O=c1cc(CF)[nH]c(=S)[nH]1` stands 5.97% (inactive). Regarding `C[C@@]12CCC(=O)C=C1CC[C@H]1[C@@H]2[C@@H](O)C[C@]2(C)[C@@H]1CC[C@@]2(O)C(=O)CO`, the activity change, negative = inhibition was 14% (inactive). On the same count and under the same terms, with `O=C(N/N=C\c1ccc2c(c1)CCC2)c1ccccc1O` the figure was 20.6% (inactive). With `N[C@@](CCc1ccccc1)(C(=O)O)c1ccccc1`, the activity change, negative = inhibition is 3.42% (inactive). Same read-out and setting: under `CC1CCC(O)([C@](C)(C(=O)O)c2ccccc2)CC1` (stereo not given in full) stands -26.7% (inactive); under `C[C@H]1C[C@H]2[C@H]3CCC4=CC(=O)C=C[C@@]4(C)[C@]3(F)[C@H](O)C[C@]2(C)[C@@]1(O)C(=O)COP(=O)(O)O`, 15.9% (inactive); under `O=C1Nc2ccccc2C1=Nc1ccc(S(=O)(=O)Nc2nccs2)cc1`, 12.8% (inactive). Same read-out and setting: with `N[C@@H](Cc1ccccc1)C(=O)O` the figure was 14.5% (inactive); with `C[C@]12CC[C@H]3c4ccc(O)cc4CC[C@@H]3[C@H]1CC[C@@H]2OP(=O)(O)O`, 9.37% (inactive). On the same count and under the same terms, with `O=[N+]([O-])c1ccc(Cl)c(CNc2ncnc3c2ncn3[C@@H]2CCCCO2)c1` the figure was 6.3% (inactive).

The nature of a further experiment: Stat Signaling Pathway (AID 446).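 Further: ME-180 cervical cancer cells given 40 pM IL-6 alongside compound; SIE-controlled beta-lactamase reporter measured as 460/530 nm FRET emission ratio.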 As to conditions: ME-180 SIE beta-lactamase reporter, IL-6 stimulated, 5 h; at 7.69 µM (top of the series) unless noted. Put shortly:
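Screening format detects activators and inhibitors alike: ME-180 SIE-bla cells stimulated at 40 pM IL-6 for 5 hrs with compound, then dual-emission beta-lactamase read at 405 nm excitation.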
With `C[C@H](Br)C(=O)c1ccc2cc(Br)c3ccccc3c2c1`, the activity, negative = inhibition is -2.19% (inactive).

Take `COc1ccc(C(=O)N2CCC3(CCCN(C(=O)Nc4cccc(F)c4)C3)CC2)cc1`: the activity, negative = inhibition was -13.8% (inactive). Still for that read-out and setting: with `Clc1ccc(CN2CCCN(Cc3ccc(Cl)cc3)C2c2cc3ccccc3c3ccccc23)cc1` the figure was 2.22% (inactive); with `COc1cc(-c2[o+]c3cc(O)cc(O)c3cc2O)cc(O)c1O`, 0.423% (inactive). On the same count and under the same terms, with `O=C(O)[C@@H](O)[C@@H](O)[C@H](O)[C@H](O)CO` the figure was -3.53% (inactive).

For the molecule `Nc1nc2c(ncn2[C@@H]2C=C[C@@H](CO)C2)c(=O)[nH]1`, the activity, negative = inhibition is 5.37% (inactive).

For `Cn1c(=S)c2[nH]c(SCCN3CCCC3)nc2n(C)c1=O`, the activity, negative = inhibition is -0.274% (inactive).

Consider `C/C(CC/C(C)=N/O)=N/O`, for which the activity, negative = inhibition is -4.99% (inactive). Consider `NCCNCC1CCNCC1`, for which the activity, negative = inhibition was 3.5% (inactive). The same measure, in the same setting: under `CO[C@@H]1/C=C\O[C@]2(C)Oc3c(C)c(O)c4c(O)c(cc(O)c4c3C2=O)NC(=O)/C(C)=C\C=C/[C@H](C)[C@@H](O)[C@H](C)[C@H](O)[C@H](C)[C@H](OC(C)=O)[C@@H]1C` stands -1.99% (inactive).

For the molecule `O=S(=O)(O)c1cc(N=Nc2cccc3ccccc23)c(O)c2ncccc12`, the activity, negative = inhibition was 0.477% (inactive). Take `N#[N+]c1ccc(Nc2ccccc2)cc1`: the activity, negative = inhibition was -16.1% (inactive). In the case of `COC(=O)N1CCC2(CCCN(Cc3cc(C(F)(F)F)cc(C(F)(F)F)c3)C2)CC1`, the activity, negative = inhibition was -1.27% (inactive). In the case of `CC1=NN(c2ccc(S(=O)(=O)O)cc2)C(=O)/C1=C\c1ccc(Cl)cc1`, the activity, negative = inhibition is -1.78% (inactive). With `O=C1C(=O)c2ccccc2C(O)=C1C(CCc1ccccc1)C1=C(O)c2ccccc2C(=O)C1=O`, the activity, negative = inhibition was -1.13% (inactive). On the same count and under the same terms, with `C[N+](C)(N)Cc1csc(-c2ccc(Cl)cc2)n1` the figure was 0.559% (inactive); with `CC1=NCC[N@@+]1(CCc1ccccc1)Cc1ccccc1`, 11.6% (inactive); with `CN(CC(=O)O)Cc1c(O)c(Cl)cc(Cl)c1Cl`, 4.84% (inactive).

`O=C(O)CS(=O)c1ccc2c3c(cccc13)C(=O)c1ccccc1-2` (stereo not given): the activity, negative = inhibition is 1.69% (inactive).

Turning to `O[C@@H](COc1ccc(Cl)cc1Cl)CN1CCCC1`, the activity, negative = inhibition is 4.26% (inactive). As for `O=S(=O)(c1ccccc1)N1CCC[C@@]2(CCN(Cc3ccccc3)C2)C1`, the activity, negative = inhibition is -5.04% (inactive). For the molecule `O=C(O)C1(Nc2ccc(Cl)cc2)CCCC1`, the activity, negative = inhibition was 5.72% (inactive). Still for that read-out and setting: under `O=c1cc(CF)[nH]c(=S)[nH]1` stands 13.4% (inactive); under `C[C@@]12CCC(=O)C=C1CC[C@H]1[C@@H]2[C@@H](O)C[C@]2(C)[C@@H]1CC[C@@]2(O)C(=O)CO`, 4.86% (inactive); under `O=C(N/N=C\c1ccc2c(c1)CCC2)c1ccccc1O`, -2.26% (inactive). The same measure, in the same setting: under `CC1CCC(O)([C@](C)(C(=O)O)c2ccccc2)CC1` (stereo not given in full) stands -1.34% (inactive); under `C[C@H]1C[C@H]2[C@H]3CCC4=CC(=O)C=C[C@@]4(C)[C@]3(F)[C@H](O)C[C@]2(C)[C@@]1(O)C(=O)COP(=O)(O)O`, -7.89% (inactive). On the same count and under the same terms, under `O=C1Nc2ccccc2C1=Nc1ccc(S(=O)(=O)Nc2nccs2)cc1` stands -9.11% (inactive); under `N[C@@H](Cc1ccccc1)C(=O)O`, 12.6% (inactive). In the case of `C[C@]12CC[C@H]3c4ccc(O)cc4CC[C@@H]3[C@H]1CC[C@@H]2OP(=O)(O)O`, the activity, negative = inhibition was 2.17% (inactive). Take `O=[N+]([O-])c1ccc(Cl)c(CNc2ncnc3c2ncn3[C@@H]2CCCCO2)c1`: the activity, negative = inhibition was 1.26% (inactive).
